Assay results from PubChem BioAssay AID1347416 (National Center for Advancing Translational Sciences (NCATS), 2020).
Out of some 4,100 compounds screened, about 1,600 (39%) were called active. Roughly 25% stayed inconclusive and do not appear here. The call rests on the fitted dose curve; in most records, active means well fitted inhibition curve with a large enough effect; inconclusive means small, poorly fitted or top-dose-only effect; inactive means no such curve, though single readings can be large or run the other way. This is one part of the list.

Assay: qHTS Validation assay for Inhibitors of Plasmodium falciparum Dd2 growth in vitro; further: nearly all actives have a fitted effect of over 70% in size
Conditions: P. falciparum Dd2 in RBCs, SYBR Green growth, 72 h; series mostly up to 28.7 µM
Procedure, shortened: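 P. falciparum Dd2-infected red blood cells (2.5% hematocrit, 0.3% parasitemia) grown 72 h at 37 °C under 5% O2 with compounds in a titration, 29 uM to 0.5 nM final. Growth read as SYBR Green-1 fluorescence after ~16 h lysis; artesunate 300 nM as positive control.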
Potency means the concentration at half of the fitted maximal effect.

Potency, inactive:
CCC(=O)N(C1CCOCC1)C1CCN(Cc2cc(F)ccc2F)CC1, CN(C)C(=O)c1ccc(OC2CCN(C(=O)c3cccs3)CC2)nc1, COC(=O)C1C2C=CC3(CN(Cc4cccs4)C(=O)C13)O2 (stereo not given), Cc1ccc(-n2cc(-c3ccccc3)nc2S(=O)(=O)CC(=O)Nc2ccc(F)cc2)cc1, COCCN1C(=O)CC[C@]2(C(=O)NCc3ccccc3Cl)CCCC[C@@H]12, Cc1cccc(C(=O)NC2CCN(c3cc(-c4ccc(Cl)cc4)[nH]n3)C2)c1 (stereo not given), CN1CCCCCC(O)c2cc(C(=O)N3CCN(Cc4ccccc4)CC3)ccc21 (stereo not given), O=C(NCCc1c[nH]c2ccccc12)c1c(OCC2CC2)cc(=O)n2c1CCOCC2, CN(C1CCOCC1)C1CCN(C(=O)c2cccc(Cl)c2)CC1, CCc1ccc2oc(-c3ccc(NC(=O)c4cc5ccccc5o4)cc3)nc2c1, CCOC(=O)N1CCN(C(=O)c2ccccc2-c2ccccc2)CC1, Cc1ccc(C(=O)NN2C(=O)C3C4C=CC(C4)[C@@H]3C2=O)cc1 (stereo not given in full), Fc1cc(F)cc(CNc2ncncc2-c2nc(-c3ccccc3)no2)c1, CCCN1C(=O)Cc2cc(C(=O)NCc3ccc(C)c(C)c3)ccc21, COCCOc1cc(=O)n2c(c1C(=O)NCc1ccc(OC)cc1)CCOCC2, O=C(CCn1c(=O)c2cccn2c2cccnc21)NCc1ccc(F)cc1, COc1ccc(N2C(N)=NC(N)=NC2(C)C)cc1, CN1CCCN(C(=O)C2CCCO2)c2ccccc21 (stereo not given), COCCN1CCNc2nc(CNCc3cnccn3)n(Cc3ccccc3)c2C1=O, O=C(Nc1ccc(-c2nc3cc(NC(=O)c4ccccc4F)ccc3o2)cc1)c1ccccc1F, O=C(COC(=O)c1cccc(Br)c1)NCCNC(=O)COC(=O)c1cccc(Br)c1, Cc1cc(C)n(Cc2ccc(C(=O)N3CCC(c4noc(-c5cccnc5)n4)C3)o2)n1 (stereo not given), O=C(c1ccc(F)c(Cl)c1)N1CCC[C@H]1c1nc(-c2ccccc2)no1, O=C(Nc1cccc2ccccc12)O[C@@H]1CO[C@H]2[C@@H]1OC[C@@H]2n1nnnc1-c1ccc(-c2ccccc2)cc1, CCC(=O)N1CCN(C2CCN(Cc3ccccn3)C2=O)CC1 (stereo not given), O=C(OCc1ccccc1)N1CCC2(CC1)C(=NC1CCCCC1)NC(=O)N2c1cccnc1, CCn1c(CO)nnc1C1CC(NC(=O)c2cnc3sccn3c2=O)C1 (stereo not given), NC(=O)CN1C(=O)CO[C@H]2CN(Cc3ccc4c(c3)OCO4)C[C@H]21, COc1ccc(NC(=O)CSc2nc(-c3ccc(OC)cc3)[nH]c2-c2ccc(F)cc2)cc1, CCOC(=O)C1(Cc2ccccc2C(F)(F)F)CCNCC1, O=C(NCc1cc(F)ccc1F)C1CCN(c2cn[nH]c(=O)c2)C1 (stereo not given), CC1CC(C)CN(C(=O)CNC(=O)c2sc3ccccc3c2Cl)C1 (stereo not given), O=C(c1cccs1)N1CCC(n2cc(-c3nc(-c4ccccc4)no3)nn2)CC1, CCOc1cc(C2c3c(oc4ccccc4c3=O)C(=O)N2Cc2ccc3c(c2)OCO3)ccc1O (stereo not given), COC[C@@H]1CN(C(=O)c2cccc(OC(F)(F)F)c2)C[C@H]1C(N)=O, CN(CC1CCN(CCc2ccc(Cl)cc2)CC1)C(=O)c1ccccc1C#N, CC1CCC2(CC1)NC(=O)N(CC(=O)Nc1ccc(Cl)cc1)C2=O (stereo not given), O=C1NC2(CCN(Cc3ccc(OC(F)(F)F)cc3)C2)OCc2ccccc21 (stereo not given), C[C@@H](c1ccccc1)N1C(=O)[C@@H]2CN(C(=O)c3cccnc3)CCN2C1=O, O=C(CCC1CCCC1)N1CC(c2nnc(-c3ccncc3)o2)C2(CCOCC2)C1 (stereo not given), O=C(NCc1nc2ccccc2[nH]1)C1=C[C@@H](c2ccccc2)C[C@@H](OCc2ccc(CO)cc2)O1, CC(C)COC(=O)/C(C#N)=C\c1ccc(-c2ccccc2Cl)o1, COC(=O)c1cc(NC(=O)CC2C(=O)OCCN2Cc2ccccc2)cc(C(=O)OC)c1 (stereo not given), CO[C@H]1C(=O)N(C2CCN(S(=O)(=O)c3cccnc3)CC2)[C@H]1c1ccncc1, Cn1nc(C(F)(F)F)c(Cl)c1C(=O)N[C@@H]1CCNC[C@H]1O, O=C(c1ccc2nc[nH]c2c1)N1CCCN(c2cc(-c3ccc(Cl)cc3)[nH]n2)CC1, Cc1ccc2c(c1)COc1c3ccc(C(=O)O)cc3nn1-2, Brc1ccc(-c2ccnc3nc(-c4cccs4)nn23)s1

Potency, active:
CCN(CC)CCOC(=O)c1ccc(NC(=O)c2cc3c(=O)n(CC)c4ccccc4c3s2)cc1 2.66 µM, CCCCNC(=O)c1onc(CSc2nc3ccccc3[nH]2)c1C(=O)NCCCC 5.31 µM, CCCCCn1c(=N)n(CC(O)COc2cccc(C)c2)c2ccccc21 (stereo not given) 2.11 µM, COc1ccc(NC(=O)c2c(C)oc3ccc(O)c(CN4CCN(Cc5ccccc5)CC4)c23)cc1 2.66 µM, COc1cc2nc(NCc3ccccc3Cl)n3nc(-c4cccnc4)nc3c2cc1OC 2.11 µM, CCN1CCN(Cc2ccc(NC(=O)c3ccc(C)c(NC(=O)c4c[nH]c5cc(C(F)(F)F)ccc5c4=O)c3)cc2C(F)(F)F)CC1 0.531 µM, COc1ccccc1-c1ccc(CN2CCCC(c3nc4ccc(F)cc4c(=O)[nH]3)C2)cc1 (stereo not given) 8.41 µM, CCN(CC)c1cc(C)c2cc(NC(=O)c3ccc(Br)o3)ccc2n1 6.68 µM, COc1ccc(C2C(C(=O)N3CCCCC3)CC(=O)N2c2ccc(OC)cc2)cc1 (stereo not given) 7.5 µM, Cc1cccc(CN2CCN(C(=O)CCl)CC2)c1 13.3 µM, Cc1cc(N)c2cc(NC(=O)/C=C/c3ccccc3Cl)ccc2n1 1.88 µM, C/C(=N\NC(=O)c1ccccc1OCc1ccc(F)cc1)c1ccccn1 4.73 µM, Oc1cc(NCc2ccc(F)cc2)cc2cccnc12 4.73 µM, Cc1oc2c(CN3CCCCC3)c(O)ccc2c(=O)c1-c1ccc(Cl)cc1 5.31 µM, COc1ccc(/C=C/C(=O)Nc2ccc3nc4c(c(Nc5ccccc5OC)c3c2)CCCC4)cc1 3.35 µM, O=C(NCc1ccccc1)c1ccccc1OC1CN(Cc2ccc(O)c(F)c2)C1 15 µM, O=C(NCCN1CCCC1)C1CN(S(=O)(=O)c2cccs2)CC12CCCCC2 (stereo not given) 13.3 µM, COc1ccc(CCNC(=O)c2cc(C(=O)c3cc(Cl)ccc3O)cn(CCc3ccc(OC)cc3)c2=O)cc1 3.76 µM, O=S(=O)(c1ccc(Cl)cc1)N1CCN(C(=S)Nc2ccccc2F)CC1 2.37 µM, COc1ccc(-c2cc(-c3ccc(N4CCOCC4)nc3)cn3cncc23)cc1 7.69 µM, COc1cccc(Nc2ccc3c(n2)C(C)(C(=O)NC2CCN(C)CC2)CN(C)C3)c1 (stereo not given) 17.2 µM, O=C(Oc1c(CN2CCOCC2)cc(Cl)c2cccnc12)c1ccccc1Br 7.5 µM, Cn1c(=S)[nH]c2sc3c(c2c1=O)CCC(C(C)(C)C)C3 (stereo not given) 5.31 µM, CCN1CCN(Cc2c(O)ccc3c(=O)c(Oc4ccccc4C(C)C)c(C(F)(F)F)oc23)CC1 0.596 µM, Cc1cccn2c(=O)c3cc(C(=O)NC(C)c4ccccc4)c(=N)n(CCOCCO)c3nc12 (stereo not given) 10.6 µM, Cc1ccc(C)c(Oc2c(C(F)(F)F)oc3c(CN4CCN(C)CC4)c(O)ccc3c2=O)c1 0.75 µM, CN(C)Cc1c(O)ccc2oc(Cc3ccccc3)cc12 0.422 µM, CC(=O)Nc1ccc(NC2=Nc3ccccc3N3C2=Nc2c(c(C)nn2-c2ccccc2)C3c2ccccc2)cc1 (stereo not given) 6.68 µM, CC(NC(=O)Cn1c(-c2cccs2)cc2cc(F)ccc21)c1ccccc1 (stereo not given) 2.66 µM, O=C(C1=C[C@H](c2csc3ccccc23)C[C@H](OCCCCO)O1)N1CCN(Cc2ccc3c(c2)OCO3)CC1 13.3 µM, COC(=O)c1cc(C(=O)c2ccc(Cl)cc2Cl)cn1C 13.3 µM, Cc1nc(N2CCC(C)CC2)c2c(C)c(C(=O)Nc3ccc(C(F)(F)F)cc3)sc2n1 7.5 µM, CC(C)c1ccc(CC(=O)N2CCCc3ncc(C(=O)NCCc4c[nH]c5ccccc45)cc32)cc1 15 µM, COc1ccc2cc1Nc1ccc(cc1)C[C@H](NCc1ccc(C)o1)C(=O)N(C)[C@H](C(=O)NCCC(C)C)C2 5.96 µM, C=CCNC(=S)N1CCN(c2ccc([N+](=O)[O-])cc2)CC1 4.22 µM, COc1cccc(CN2C(=O)OC3(CCN(Cc4c[nH]c5ccccc45)CC3)C2(C)c2cccnc2)c1 (stereo not given) 8.41 µM, CC(C)c1cc(C(=O)Nc2cc(Cl)ccc2O)no1 6.68 µM, CCCCn1c2c(c(=N)c3c1CCC3)CCC2 8.41 µM, CN(CC(=O)Nc1cccc(F)c1)C(=O)c1ccc(-c2cccc(C(F)(F)F)c2)o1 0.668 µM, COc1ccc2cc1Nc1ccc(cc1)C[C@H](NCc1cccc(C(=O)O)c1)C(=O)N(C)[C@H](C(=O)Nc1ccccc1OCc1ccccc1)C2 4.73 µM, COc1ccc2[nH]c(C[C@@H]3C[C@@H](C(C)C)[C@H](CNCc4cccnc4)C=C3C)nc2n1 19.3 µM, CCOC(=O)N1CCc2c(sc3c2c(=O)n(-c2ccccc2C(F)(F)F)c(=O)n3Cc2ccccc2C)C1 13.3 µM, O=C(Nc1ccc(-c2csc(Nc3ccccc3)n2)cc1)c1cc([N+](=O)[O-])cc(C(F)(F)F)c1 2.11 µM, CCCn1c(=N)c(C(=O)NCc2ccc3c(c2)OCO3)cc2c(=O)n3cccc(C)c3nc21 10.6 µM, COc1ccc(C(C(=O)Nc2ccc(C(C)C)cc2)N(Cc2ccco2)C(=O)CC2NC(=O)NC2=O)cc1 (stereo not given) 6.68 µM, CCOC(=O)c1c(NC(=O)C[n+]2ccc(N(C)C)cc2)sc(C)c1C 1.33 µM, c1ccc2c(NCCc3c[nH]c4ccccc34)c3ccccc3nc2c1 1.88 µM
